AmpC inh no detg: inhibitors of E. coli AmpC beta-lactamase without detergent; P00811; AmpC nitrocefin hydrolysis, absorbance 480 nm, 0.0001% Triton; Potency, µM (series often up to 57.1 µM), for the others: at the highest dose activity change, negative = inhibition, most hits filed as inhibitors; actives 0.52% (n = 330,000); AID 485341;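 further: plate controls were no compound for no effect and no enzyme for full effect; nearly all actives have a fitted effect of over 20% in size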
Target sequence (P00811 whole entry, looked up): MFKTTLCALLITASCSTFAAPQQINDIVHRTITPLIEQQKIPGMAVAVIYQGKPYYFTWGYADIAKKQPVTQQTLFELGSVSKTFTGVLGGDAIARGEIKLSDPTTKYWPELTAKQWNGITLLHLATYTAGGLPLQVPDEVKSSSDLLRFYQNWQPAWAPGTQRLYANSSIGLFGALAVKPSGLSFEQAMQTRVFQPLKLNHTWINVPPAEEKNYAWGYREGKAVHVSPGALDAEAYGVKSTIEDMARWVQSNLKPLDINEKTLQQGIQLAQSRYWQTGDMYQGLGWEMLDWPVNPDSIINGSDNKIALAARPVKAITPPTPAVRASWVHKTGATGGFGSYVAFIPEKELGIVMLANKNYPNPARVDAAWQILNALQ
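AmpC (5.3 nM in the dispensed reagent) in 20 mM phosphate pH 7.0 with 0.01% (detergent screen) or 0.0001% Triton X-100 was preincubated with compounds for 15 min at room temperature. Nitrocefin was then added from an 800 uM solution, and hydrolysis was followed at 480 nm.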
AmpC inh detg: blocks E. coli AmpC beta-lactamase in detergent assay; P00811; AmpC hydrolysis of nitrocefin, absorbance 480 nm, 0.01% Triton; Potency, µM (doses to about 114 µM), for inactives: at the top dose activity change, negative = inhibition, most hits filed as inhibitors; actives 0.041% (n = 370,000); AID 485294;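 further: 0% = no-compound wells and -100% = no-enzyme wells; nearly all actives have a fitted effect of over 25% in size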
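20 mM phosphate pH 7.0 + 0.01% (detergent screen) or 0.0001% Triton X-100; 5.3 nM AmpC reagent; cpd preinc 15 min RT; nitrocefin (800 uM stock) to start; A480 q20 s × 4 min; Activity was normalised to no-enzyme and no-compound control wells.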
AMA1 RON2 block: inhibitors of Plasmodium falciparum AMA1-RON2 interaction | AlphaScreen AMA1-biotinylated RON2 peptide binding | Potency, µM (highest dose often 58.2 µM), inactives show top-dose activity change, negative = inhibition, most hits filed as inhibitors | actives 0.2% (n = 360,000) | AID 720542;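 further: 0% = vehicle wells and -100% = peptide control; nearly all actives have a fitted effect of over 45% in size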
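AMA1 (3D7) with his tag at 25 nM final met compounds first, then biotinylated RON2 peptide at 25 nM; detection used donor plus acceptor beads, 10 µg/mL apiece, read by AlphaScreen after 30 min at room temperature.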
Sm TGR inh: blocks Schistosoma mansoni thioredoxin glutathione reductase; actives 3% (n = 360,000); Q962Y6; Potency, µM (doses to about 114 µM), for inactives: top-dose activity change, negative = inhibition, most hits filed as inhibitors; purified TGR, DTNB reduction, TNB absorbance 405 nm; further: nearly all actives have a fitted effect of over 60% in size
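Kinetic colorimetric format: TGR-catalysed, NADPH-driven DTNB reduction monitored via TNB absorbance. Enzyme dispensed at 20 nM; compound exposure 15 min at room temperature before reaction start.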
RE007 growth inh: less growth of the S. pombe RE007 Vpr strain; Potency, µM (series often up to 92.2 µM), inactives show at the top dose activity change, negative = less growth, actives largely listed as inhibitors; S. pombe RE007 Vpr strain, BacTiter-Glo ATP luminescence, 24 h; actives 0.21% (n = 360,000); active means well fitted falling curve with a large enough effect; inconclusive means small, poorly fitted or top-dose-only effect; inactive means no such curve, though single readings can be large or run the other way; further: nearly all actives have a fitted effect of over 50% in size
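Fission yeast strain RE007, carrying one chromosomally integrated HIV-1 vpr copy, was seeded at OD 0.01 in PMG+AL medium with 23 nL pinned compound. After 24 h at 30 °C and 99% humidity, viability was read by BacTiter-Glo luminescence.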
* = called active by the depositor; ? = inconclusive; . = no result shown; [ ] = dose if it differs, or a comment. Hits are enriched below; roughly 3.2% of the tested compounds scored in any of these assays. Unless noted, the call rests on the fitted dose curve; in most records, active means well fitted curve in the direction sought with a large enough effect; inconclusive means small, poorly fitted or top-dose-only effect, or another doubt; inactive means no such curve, though single readings can be large; an effect the other way counts as inactive or inconclusive. Unless noted, on the % scale 0 is the no-effect control and ±100 the full control effect; potency means the concentration at half of the fitted maximal effect.

SMILES | AmpC inh no detg | AmpC inh detg | AMA1 RON2 block | Sm TGR inh | RE007 growth inh
Cc1nc2ccc(S(=O)(=O)CCC(=O)Nc3ccc(C)c(C)c3)cc2s1 | . | -4% | . | -3% | .
COc1cc(-c2noc(-c3ccc(N4CCOCC4)c([N+](=O)[O-])c3)n2)cc(OC)c1OC | . | 8% | . | -31% | .
O=C1c2ccccc2NC(c2ccco2)N1O (stereo not given) | -7% | -7% | 2% | 50µM* | -1%
Cc1cccc(C(=O)NC2(C(F)(F)F)N=C(c3ccccc3)N(C3CCCCC3)C2=O)c1 (stereo not given) | . | -2% | . | 6% | .
CCN1C(=O)C2(C(C(=O)c3ccc(C)o3)=C(O)C(=O)N2CCCN2CCOCC2)c2ccccc21 (stereo not given) | 2% | 2% | 2% | 50µM* | 9%
CN1CCN(S(=O)(=O)c2ccc(NC(=O)c3cccs3)cc2)CC1 | . | -5% | 4% | 14% | 30%
CCN(CC(=O)Nc1c(F)cccc1F)C(=O)c1cccc(S(=O)(=O)N2CCc3ccccc3C2)c1 | 1% | -16% | 8% | -2% | -8%
C=CCC1(CC=C)CCCN1C(=O)CC1C(=O)NCCN1Cc1cc(OC)cc(OC)c1 (stereo not given) | 149% | 3% | 23% | 28µM* | -8%
Cn1c(=O)c(C(=O)CCl)c(N)n(Cc2ccccc2)c1=O | -1% | -15% | 9% | 7.1µM* | 2%
COc1cccc(S(=O)(=O)Nc2ccc(C(=O)NCc3ccco3)cc2)c1 | -26% | 4% | -7% | -22% | 1%
O=C(O)Cc1ccc(O)c(O)c1 | -16% | -1% | ? | 0.89µM* | -1%[18.4 µM]
Cc1cccnc1NCc1ccc(O)c2ncccc12 | -17% | -15% | -38% | 0.28µM* | -20%
CCC(C)(C)n1nnnc1CN(Cc1cc2cc(OC)ccc2[nH]c1=O)C1CCCC1 | 21% | -2% | -1% | 6% | -11%
CC1(C)CC(=O)C(N=Nc2cc(S(=O)(=O)N3CCOCC3)ccc2Cl)=C(O)C1 | 53% | -2% | -1% | 10µM* | 17%
Cc1ccc(Cl)cc1NC(=O)C1COc2ccccc2O1 (stereo not given) | -29% | -3% | 11% | 10% | 0%
Cc1ccc(/C=C/C(=O)Nc2cccc3ncccc23)o1 | -26% | -5% | -2% | 8.9µM* | 5%
CCOC(=O)c1cccc(NC(=O)C2CCCN(S(=O)(=O)c3ccc4c(c3)oc(=O)n4C)C2)c1 (stereo not given) | . | -5% | . | 3% | .
COc1ccc(N=C2S/C(=C\c3ccc(N4CCOCC4)o3)C(=O)N2CCc2c[nH]c3ccccc23)cc1 | 26% | -9% | . | 13µM* | .
O=C1C=CC2(O[C@H](c3ccccc3)[C@@H](c3ccccc3)O2)[C@H](Sc2ccccc2O)C1 | . | . | -12% | . | 40µM*
CCN(CC)c1ccc(NC(=O)C2CCN(S(=O)(=O)c3cnc[nH]3)CC2)c(C)c1 | . | -2% | . | 8% | .
Cc1nc(C)c(C(=O)C2=C(O)C(=O)N(CCN3CCOCC3)C2c2ccco2)s1 (stereo not given) | -9% | ? | 4% | 28µM* | 2%
COc1ccc(-c2ccc(CCC(=O)O)n2Cc2ccco2)cc1 | -22% | -6% | -29% | 25µM* | -4%
Cc1oc(/N=C/c2ccccc2)c(C#N)c1C | -14% | ? | -10% | -3% | 16%
CC(NC(=O)c1ccc2c(c1)N(Cc1cccc(F)c1)C(=O)c1ccccc1S2)c1ccccc1 (stereo not given) | . | -3% | . | 11% | .
O=C(N/N=C\C=C\c1ccc(Br)cc1)c1ccc2c(c1)OCO2 | -33% | 45µM* | 11% | -2% | -15%
SMILES | AmpC inh no detg | AmpC inh detg | AMA1 RON2 block | Sm TGR inh | RE007 growth inh
CCC(c1nnnn1Cc1ccco1)N(CCN1CCOCC1)Cc1cc2cc(C)ccc2[nH]c1=O (stereo not given) | 104% | -4% | 10% | 45µM* | 3%
CCN(CC)c1ccc(-c2nc(-c3ccccn3)no2)cc1[N+](=O)[O-] | . | -4% | . | 50µM* | .
Cn1c(=O)cc(SCC(=O)NCc2ccc(F)cc2)c2cc(Cl)ccc21 | . | 16% | . | 0% | .
COC(=O)c1ccccc1NC(=O)CSc1nc2ccccc2nc1Cc1ccccc1OC | . | 10% | . | 0% | .
COc1ccc(C(O)(CCc2ccccc2)CCN2CCCCC2)cc1 (stereo not given) | 58% | 10% | 1% | 2.8µM* | -25%
Cc1ccc(NC(=O)Cn2c(=O)n(Cc3ccccc3)c(=O)c3c(C)c(C)sc32)c(C)c1 | . | 15% | . | 1% | .
CCCCCCOc1ccc(N2C(=O)CC(N3CCC(C(=O)OCC)CC3)C2=O)cc1 (stereo not given) | 7% | -1% | -6% | 4% | 5%
CC(C)/C=C(/C(=O)c1ccc(Cl)cc1Cl)n1cncn1 | 1% | -3% | -1% | 35µM* | .
O=C(/C=C/c1ccccc1)CC(O)(c1ccccc1)C(F)(F)C(F)F (stereo not given) | -20% | 5% | -11% | 25µM* | -13%
Cc1cccc(NC(=O)CSc2nc3c(oc4ccccc43)c(=O)n2C(C)C)c1 | . | 22% | . | 6% | .
N#Cc1ccc(CSc2nnc(-c3ccc(Br)cc3)o2)cc1 | . | -5% | . | 5% | .
N#CCCN1CCN(S(=O)(=O)c2ccc(S(=O)(=O)NCc3ccccc3)cc2)CC1 | 10µM* | ? | -1% | 0% | -6%
Cc1cccc(C(=O)Nc2cc3c(cc2C)n(C)c(=O)n3C)c1 | . | -3% | . | -1% | .
O=C1NC(=O)N(c2ccccc2)C(=O)/C1=C\c1ccc([N+](=O)[O-])s1 | -34% | 0% | -18% | 10µM* | ?
CC(=O)N(c1ccccc1C)C1CCCC1 | -16% | -12% | 11% | -1% | -14%
CC(Sc1nnc(Cc2cccs2)n1C1CCCCC1)C(=O)NCc1ccco1 (stereo not given) | 17% | ? | 3% | 50µM* | 2%
CCN1C(=O)[C@H]2[C@@H](c3ccc(-c4ccccc4)cc3)N[C@@](C)(C(=O)OC)[C@H]2C1=O | 180% | -1% | -5% | 40µM* | -8%
CC(=O)c1ccc(NC(=O)Cn2nc(C(F)(F)F)c3c2CCCC3)cc1 | . | 4% | . | -7% | .
CCN1C(=O)[C@H]2[C@@H](c3ccc(-c4ccc(OC)cc4)c(OC)c3)N[C@@](C)(C(=O)OC)[C@H]2C1=O | 159% | -7% | -5% | -30% | 10%
COc1ccc(N2C(=O)CC(N3CCN(c4ccc(Cl)cc4)CC3)C2=O)cc1 (stereo not given) | 43% | -13% | -1% | 45µM* | 3%
CS(=O)(=O)c1ccc(S(=O)CC(=O)Oc2ccc(Cl)cc2)c([N+](=O)[O-])c1 (stereo not given) | -35% | 5% | -29% | 1.6µM* | -4%
Cn1nnnc1SCC(=O)NCCCc1ccccc1 | -22% | -11% | -16% | 0% | 6%

Assay outcomes (PubChem)
